According to PubChem BioAssay AID1159580 (chemical genetic matrix, 2015):
Hit rate of the full screen: of about 5,500 compounds, about 2,000 (36%) were called active. Another 18% or so got no clear call; they are omitted. Rule as the data show it: active = normalized growth mostly below about 0.91 (no sharp cut-off); inconclusive = no clear call, values can overlap the other calls; inactive = mostly above about 0.92. This is one part of the list.

Assay: chemical genetic growth profiling, strain panel (AID 1159580);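 also: tested at 20 µM; growth read once vehicle control cultures reached saturation at 30 °C; 1 = growth at the plate median or of vehicle wells; lower values mean less growth of the strain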
Conditions: growth OD
[1] = S. cerevisiae deletion strains, locus YDL101C, strain DUN1, active compounds read low
[2] = S. cerevisiae deletion strains, locus YHR030C, strain SLT2, active compounds read low

Measured: normalized growth

Cn1cncc1S(=O)(=O)/C(C#N)=C/c1ccccc1Sc1ccc(Cl)cc1
inactive: S. cerevisiae deletion strains, locus YAR019C, strain CDC15, active compounds read low 0.987 | S. cerevisiae deletion strains, locus YBL105C, strain PKC1, active compounds read low 0.973 | S. cerevisiae deletion strains, locus YBR135W, strain CKS1, active compounds read low 0.975 | S. cerevisiae deletion strains, locus YBR136W, strain MEC1, active compounds read low 0.972 | S. cerevisiae deletion strains, locus YBR160W, strain CDC28, active compounds read low 0.983 | S. cerevisiae deletion strains, locus YDL017W, strain CDC7, active compounds read low 0.976 | S. cerevisiae deletion strains, locus YDL028C, strain MPS1, active compounds read low 0.979 | [1] 0.976 | S. cerevisiae deletion strains, locus YDL108W, strain KIN28, active compounds read low 0.979 | S. cerevisiae deletion strains, locus YDL132W, strain cdc53, active compounds read low 0.97 | S. cerevisiae deletion strains, locus YDL214C, strain PRR2, active compounds read low 0.771 | S. cerevisiae deletion strains, locus YDR052C, strain DBF4, active compounds read low 0.983 | S. cerevisiae deletion strains, locus YDR054C, strain cdc34, active compounds read low 0.982 | S. cerevisiae deletion strains, locus YDR226W, strain ADK1, active compounds read low 0.962 | S. cerevisiae deletion strains, locus YDR477W, strain SNF1, active compounds read low 0.773 | S. cerevisiae deletion strains, locus YER123W, strain YCK3, active compounds read low 0.729 | S. cerevisiae deletion strains, locus YER133W, strain GLC7, active compounds read low 0.786 | S. cerevisiae deletion strains, locus YFL009W, strain cdc4, active compounds read low 0.971 | S. cerevisiae deletion strains, locus YFL029C, strain CAK1, active compounds read low 0.984 | S. cerevisiae deletion strains, locus YFR003C, strain YPI1, active compounds read low 0.98 | S. cerevisiae deletion strains, locus YFR028C, strain CDC14, active compounds read low 0.969 | S. cerevisiae deletion strains, locus YGR040W, strain KSS1, active compounds read low 0.752 | S. cerevisiae deletion strains, locus YGR052W, strain FMP48, active compounds read low 0.713 | S. cerevisiae deletion strains, locus YGR092W, strain DBF2, active compounds read low 0.619 | S. cerevisiae deletion strains, locus YHR079C, strain IRE1, active compounds read low 0.668 | S. cerevisiae deletion strains, locus YHR205W, strain SCH9, active compounds read low 0.617 | S. cerevisiae deletion strains, locus YIL147C, strain SLN1, active compounds read low 0.973 | S. cerevisiae deletion strains, locus YJL095W, strain BCK1, active compounds read low 0.726 | S. cerevisiae deletion strains, locus YJL128C, strain PBS2, active compounds read low 0.944 | S. cerevisiae deletion strains, locus YJL157C, strain FAR1, active compounds read low 0.723 | S. cerevisiae deletion strains, locus YJR016C, strain ILV3, active compounds read low 0.982 | S. cerevisiae deletion strains, locus YJR066W, strain TOR1 (second series), active compounds read low 0.771 | S. cerevisiae deletion strains, locus YJR066W, strain TOR1, active compounds read low 0.678 | S. cerevisiae deletion strains, locus YKL048C, strain ELM1, active compounds read low 0.845 | S. cerevisiae deletion strains, locus YKL067W, strain YNK1, active compounds read low 0.854 | S. cerevisiae deletion strains, locus YKL101W, strain HSL1, active compounds read low 0.828 | S. cerevisiae deletion strains, locus YKL193C, strain SDS22, active compounds read low 0.976 | S. cerevisiae deletion strains, locus YKL203C, strain TOR2, active compounds read low 0.815 | S. cerevisiae deletion strains, locus YML070W, strain DAK1, active compounds read low 0.8 | S. cerevisiae deletion strains, locus YMR001C, strain CDC5, active compounds read low 0.971 | S. cerevisiae deletion strains, locus YMR205C, strain PFK2 (second series), active compounds read low 0.829 | S. cerevisiae deletion strains, locus YMR277W, strain FCP1, active compounds read low 0.973 | S. cerevisiae deletion strains, locus YNL006W, strain LST8, active compounds read low 0.984 | S. cerevisiae deletion strains, locus YNL020C, strain ARK1, active compounds read low 0.716 | S. cerevisiae deletion strains, locus YNL161W, strain CBK1, active compounds read low 0.978 | S. cerevisiae deletion strains, locus YNL183C, strain NPR1, active compounds read low 0.807 | S. cerevisiae deletion strains, locus YNL207W, strain RIO2, active compounds read low 0.971 | S. cerevisiae deletion strains, locus YNL222W, strain SSU72, active compounds read low 0.98 | S. cerevisiae deletion strains, locus YNL307C, strain MCK1 (second series), active compounds read low 0.681 | S. cerevisiae deletion strains, locus YOL078W, strain AVO1, active compounds read low 0.966 | S. cerevisiae deletion strains, locus YOR061W, strain CKA2, active compounds read low 0.758 | S. cerevisiae deletion strains, locus YOR119C, strain RIO1, active compounds read low 0.776 | S. cerevisiae deletion strains, locus YOR231W, strain MKK1, active compounds read low 0.794 | S. cerevisiae deletion strains, locus YOR329C, strain SCD5, active compounds read low 0.978 | S. cerevisiae deletion strains, locus YPL031C, strain PHO85, active compounds read low 0.743 | S. cerevisiae deletion strains, locus YPL153C, strain RAD53, active compounds read low 0.798 | S. cerevisiae deletion strains, locus YPL204W, strain HRR25, active compounds read low 0.699 | S. cerevisiae deletion strains, locus YPL209C, strain IPL1, active compounds read low 0.975 | S. cerevisiae deletion strains, locus YPR025C, strain CCL1, active compounds read low 0.977 | S. cerevisiae deletion strains, locus YPR106W, strain ISR1, active compounds read low 0.981 | S. cerevisiae deletion strains, locus YPR111W, strain DBF20, active compounds read low 0.962 | S. cerevisiae deletion strains, strain NNK1, active compounds read low 0.967 | S. cerevisiae deletion strains, strain TSCII, active compounds read low 0.974
active: S. cerevisiae deletion strains, locus YFR019W, strain FAB1, active compounds read low 0.75 | [2] 0.368 | S. cerevisiae deletion strains, locus YHR082C, strain KSP1, active compounds read low 0.6 | S. cerevisiae deletion strains, locus YLR113W, strain HOG1, active compounds read low 0.81 | S. cerevisiae deletion strains, locus YLR133W, strain CKI1, active compounds read low 0.73 | S. cerevisiae deletion strains, locus YLR403W, strain SFP1, active compounds read low 0.619 | S. cerevisiae deletion strains, locus YOL136C, strain PFK27, active compounds read low 0.674 | S. cerevisiae deletion strains, locus YPL256C, strain CLN2, active compounds read low 0.73

CC(=O)OCc1ccc(/C=C(\C#N)S(=O)(=O)c2ccc(Cl)cc2)o1
inactive: S. cerevisiae deletion strains, locus YAL013W, strain DEP1, active compounds read low 1.01 | S. cerevisiae deletion strains, locus YBR229C, strain ROT2, active compounds read low 1.01 | [1] 1.01 | S. cerevisiae deletion strains, locus YDR150W, strain NUM1, active compounds read low 1.06 | S. cerevisiae deletion strains, locus YEL061C, strain CIN8, active compounds read low 1 | S. cerevisiae deletion strains, locus YGR078C, strain PAC10, active compounds read low 1.01 | [2] 0.923 | S. cerevisiae deletion strains, locus YHR087W, strain rtc3, active compounds read low 0.983 | S. cerevisiae deletion strains, locus YJR043C, strain POL32, active compounds read low 1.04 | S. cerevisiae deletion strains, locus YJR075W, strain HOC1, active compounds read low 0.956 | S. cerevisiae deletion strains, locus YKL190W, strain CNB1, active compounds read low 1.02 | S. cerevisiae deletion strains, locus YLR039C, strain RIC1, active compounds read low 0.992 | S. cerevisiae deletion strains, locus YLR058C, strain SHM2 (second series), active compounds read low 0.996 | S. cerevisiae deletion strains, locus YLR085C, strain ARP6, active compounds read low 0.923 | S. cerevisiae deletion strains, locus YLR262C, strain YPT6, active compounds read low 1.01 | S. cerevisiae deletion strains, locus YML094W, strain GIM5, active compounds read low 0.993 | S. cerevisiae deletion strains, locus YMR219W, strain ESC1, active compounds read low 0.993 | S. cerevisiae deletion strains, locus YMR263W, strain SAP30, active compounds read low 1.06 | S. cerevisiae deletion strains, locus YMR307W, strain GAS1, active compounds read low 0.869 | S. cerevisiae deletion strains, locus YNL153C, strain GIM3, active compounds read low 1.03 | S. cerevisiae deletion strains, locus YNL298W, strain CLA4 (second series), active compounds read low 1.01 | S. cerevisiae deletion strains, locus YNL322C, strain KRE1, active compounds read low 0.985 | S. cerevisiae deletion strains, locus YNR030W, strain Alg12, active compounds read low 0.985 | S. cerevisiae deletion strains, locus YPL055C, strain LGE1, active compounds read low 1.13 | S. cerevisiae deletion strains, locus YPL241C, strain CIN2, active compounds read low 0.98 | S. cerevisiae deletion strains, locus YPR135W, strain CTF4, active compounds read low 0.966 | S. cerevisiae strains, strain wild type, active compounds read low 1.02
